The record followed here is ChEMBL document CHEMBL4808148, “HDAC6 screening dataset using tau-based substrate in an enzymatic assay yields selective inhibitors and activators” (2021).

Test [1] has as its target T1, Protein deacetylase HDAC6 (Homo sapiens) (UniProt Q9UBN7).
T1 sequence (whole entry): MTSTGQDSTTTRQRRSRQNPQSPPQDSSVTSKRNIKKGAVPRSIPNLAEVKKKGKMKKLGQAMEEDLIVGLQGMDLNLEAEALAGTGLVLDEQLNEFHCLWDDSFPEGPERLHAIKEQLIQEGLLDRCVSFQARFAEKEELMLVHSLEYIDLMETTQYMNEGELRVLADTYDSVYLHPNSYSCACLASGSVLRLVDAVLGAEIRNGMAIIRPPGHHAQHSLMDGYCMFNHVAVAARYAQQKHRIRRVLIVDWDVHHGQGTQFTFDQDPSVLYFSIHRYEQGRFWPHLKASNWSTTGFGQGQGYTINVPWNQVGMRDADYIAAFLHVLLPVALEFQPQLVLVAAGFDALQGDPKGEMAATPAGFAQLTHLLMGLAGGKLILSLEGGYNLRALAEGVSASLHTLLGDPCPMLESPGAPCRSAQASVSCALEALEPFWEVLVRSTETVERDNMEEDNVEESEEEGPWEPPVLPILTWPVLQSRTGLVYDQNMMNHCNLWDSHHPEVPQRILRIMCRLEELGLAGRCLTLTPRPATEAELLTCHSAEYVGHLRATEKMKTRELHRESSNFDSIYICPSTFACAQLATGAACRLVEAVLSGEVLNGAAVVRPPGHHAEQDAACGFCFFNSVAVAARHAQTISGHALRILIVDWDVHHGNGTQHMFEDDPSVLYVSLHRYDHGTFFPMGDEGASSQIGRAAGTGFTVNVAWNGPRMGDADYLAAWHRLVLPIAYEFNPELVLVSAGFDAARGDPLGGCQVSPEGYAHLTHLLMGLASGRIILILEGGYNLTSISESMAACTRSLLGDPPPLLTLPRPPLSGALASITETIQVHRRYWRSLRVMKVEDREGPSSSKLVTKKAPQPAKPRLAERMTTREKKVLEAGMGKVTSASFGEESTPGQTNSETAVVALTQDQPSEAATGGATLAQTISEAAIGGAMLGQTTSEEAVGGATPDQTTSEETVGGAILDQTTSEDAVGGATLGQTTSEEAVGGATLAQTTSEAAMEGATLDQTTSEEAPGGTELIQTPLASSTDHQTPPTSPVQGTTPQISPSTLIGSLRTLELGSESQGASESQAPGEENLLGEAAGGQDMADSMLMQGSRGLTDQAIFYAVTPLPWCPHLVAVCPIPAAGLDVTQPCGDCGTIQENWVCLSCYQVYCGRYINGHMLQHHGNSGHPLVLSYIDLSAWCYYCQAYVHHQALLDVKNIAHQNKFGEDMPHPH
Particulars: at 10 µM.

Test [2] concerns the target Protein deacetylase HDAC6 (Homo sapiens) (UniProt Q9UBN7). Particulars: at 10 µM. The source holds these as a separate data set.

Screen size: about 5,600 compounds; about 150 (2.7%) showed an effect of 50% or more. The list comes from a sample in which strong results are over-represented; it also holds similar structures and randomly drawn compounds.

Consider `C[C@H](NC(=O)/C(C#N)=C/c1ccc(O)c(O)c1)c1ccccc1`, for which the inhibition in test [1] is 20.7%.
On the same count and under the same terms, with `COc1ccc(Cl)cc1C(=O)NCCc1ccc(C(=O)O)cc1` the figure was -2.67%.
With `O=c1c(O)c(-c2ccc(O)c(O)c2)oc2cc(O)ccc12`, the inhibition in test [1] stood at 8.31%.
With `O=C(c1cc(C2CC2)on1)N(C1CCCCC1)C1CCCCC1`, the inhibition in test [1] came out at 9.33%.
Still for that read-out and setting: the same measure for `c1ccc2[nH]c(-c3cscn3)nc2c1`: 84.5%; for `CCOC(=O)COc1ccc2c(=O)cc(-c3ccccc3)oc2c1`: -3.12%; for `CC(=O)CC(=O)O`: -2.94%.
Consider `COc1cc2c(cc1OC)-c1c(C)c3ccc(OC)c(OC)c3c[n+]1CC2`, for which, in test [1], the inhibition is -0.34%.
In the case of `CN(C)c1ccc(/C=C2\C(=O)Nc3ccccc32)cc1`, in test [1], the inhibition was 96.3%.
Same read-out and setting: with `O=C(/C=C/c1ccc(O)c(O)c1)OCCc1ccccc1` the figure was 13.8%; with `O=C(COc1ccc(Cl)cc1)N1CCN(Cc2ccc3c(c2)OCO3)CC1`, -0.58%; with `COc1ccc([C@@H]2CC(=O)c3c(O)cc(O)cc3O2)cc1O`, 31.5%.
The same measure, in the same setting: with `O=C(CCNNC(=O)c1ccncc1)NCc1ccccc1` the figure was -3.21%.
`Cc1cc(/C(=C\Nc2ccc(Cl)cc2)C(=O)Nc2ccc(Cl)cc2)on1`: the inhibition in test [1] is -2.63%.
Same read-out and setting: with `c1ccc(-c2ccc(CNc3nc(-c4ccccn4)nnc3-c3ccccc3)cc2)cc1` the figure was 6.43%.
Same read-out and setting: with `CC[C@@H]1C[C@H](N(Cc2cc(C(F)(F)F)cc(C(F)(F)F)c2)C(C)=O)c2cc(C(F)(F)F)ccc2N1C(=O)OC(C)C` the figure was 88.1%; with `CC(C)(CC(=O)N1CCCC1)NCC(=O)N1C[C@@H](F)C[C@H]1C#N`, 1.6%; with `O=C(/C=C/c1ccccc1)NC(NC(=S)Nc1ccc(Cl)cc1)C(Cl)(Cl)Cl` (centres undefined), -0.27%.
On the same count and under the same terms, with `CCNC(=O)CC[C@@H](N)C(=O)O` the figure was -3.08%; with `CCCCOc1ccc(C(=O)Nc2ccc(F)cc2F)cc1`, 49%.
For `O=C(O)Cc1cccc2c(=O)cc(-c3ccccc3)oc12`, the inhibition in test [1] was 2.51%.
The same measure, in the same setting: the same measure for `O=C(NO)c1ccc2[nH]c(=O)c(CCCc3ccccc3)nc2c1`: 97.8%; for `COCCOc1ccc(N2CCN(CCn3ncc4c3nc(N)n3nc(-c5ccco5)nc43)CC2)cc1`: 4.38%.
As to `CCN(c1ccccc1)c1cc(NC)[n+](C)c(C)n1`, the inhibition in test [1] is -1.77%.
Regarding hemin, CHEMBL5308479, the inhibition in test [2] was 13.1%.
For `Clc1cccc(Cl)c1CSc1nnc(-c2cnccn2)s1`, the inhibition in test [1] came to 5.02%.
Still for that read-out and setting: with `O=C(/C=C/c1ccc(O)c2c1[C@@H](C(=O)O[C@H](Cc1ccc(O)c(O)c1)C(=O)O)[C@H](c1ccc(O)c(O)c1)O2)O[C@H](Cc1ccc(O)c(O)c1)C(=O)O` the figure was 3.93%; with `O=c1cc(-c2ccccc2)oc2cc(O)c(O)c(O)c12`, 75.1%; with `CCN(CC)Cc1ccc(Nc2ccnc3cc(Cl)ccc23)cc1O`, 0.37%.
Same read-out and setting: the same measure for `CC#C[C@@H](CC(=O)O)c1ccc(OCc2cccc(-c3ccc(C(F)(F)F)cc3)c2)cc1`: 5.76%; for `Cc1cccc(C)c1NC(=O)/N=C1\CCCN1C`: -2.32%; for `N=C(N)Nc1ccc(Cl)cc1`: 0.23%.
On the same count and under the same terms, with `O=C(O)c1ccc2nc(-c3cc(Cl)cc(Cl)c3)oc2c1` the figure was 99.2%; with `O=Cc1ccc(CO)o1`, -2.99%.
Consider `O=C1N=C(NCc2cccs2)S/C1=C\c1ccc2ncccc2c1`, for which, in test [1], the inhibition is 13.2%.
Same read-out and setting: the same measure for `COCCOCCOc1ccc(C2=N[C@@](C)(C(=O)O)CS2)c(O)c1`: -6.58%; for `CCOc1ccc(-c2ccc(Cn3c(CC(C)(C)C(=O)O)c(SC(C)(C)C)c4cc(OCc5ccc(C)cn5)ccc43)cc2)cn1`: -4.44%.
Turning to `O=C1COc2nccc(-c3ccccc3F)c2CN1Cc1cc(C(F)(F)F)cc(C(F)(F)F)c1`, the inhibition in test [1] turned out to be -5.84%.
As to `Cn1nc(-c2ccc(C(F)(F)F)cc2)nc2c(=O)n(C)c(=O)nc1-2`, the inhibition in test [1] came to 82.8%.
Take `NS(=O)(=O)c1ccc(NC(=O)Nc2ccc(F)cc2)cc1`: in test [1], the inhibition was 0.46%.
With `O=C(O)COc1cccc(CN(Cc2ccc(-n3cccn3)cc2)S(=O)(=O)c2cccnc2)c1`, in test [1], the inhibition was determined as 0.4%.
For the compound `CC(C)C(=O)c1ccc(O)c(O)c1`, the inhibition in test [1] was 0.03%.
Same read-out and setting: the same measure for `O=c1c2ccccc2nc2n1CCc1c-2[nH]c2ccccc12`: 7.17%.
Same read-out and setting: the same measure for `O=C(Nc1ccc([N+](=O)[O-])cc1O)Nc1ccccc1Br`: 61.6%; for `Cc1cc2ncc(C(=O)NCC(C)(C)NCC(=O)N3CCC[C@H]3C#N)cn2n1`: 2.17%.
On the same count and under the same terms, the same measure for `Cn1c(-c2ccccc2)nnc1S(C)(=O)=O`: -7.28%; for `O=C1COc2c(CCNCCN(C(=O)CCNCCc3ccc(Cl)c(Cl)c3)C3CCCCC3)ccc(O)c2N1`: 3.6%.
With BISMUTH SUBGALLATE, CHEMBL1592101, the inhibition in test [2] is -3.52%.
As to `Cc1ccc(C(=O)Cn2c3c(sc2=N)CCCC3)cc1`, the inhibition in test [1] came to 85.8%.
Turning to `COc1ccc(-c2cc(=O)c3c(OC)c(OC)c(OC)c(OC)c3o2)cc1`, the inhibition in test [1] was found to be -4.13%.
In the case of `C[C@H](N)C(=O)O`, the inhibition in test [1] was found to be -3.75%.
Still for that read-out and setting: the same measure for `c1ccc2c(c1)-c1nc-2nc2[nH]c(nc3nc(nc4[nH]c(n1)c1ccccc41)-c1ccccc1-3)c1ccccc21`: -0.22%; for `Cc1nc(N)sc1-c1ccnc(Nc2ccc(N3CCOCC3)cc2)n1`: 71.7%; for `COc1ccc2[nH]c(SCc3ncc(C)c(OC)c3C)nc2c1`: 7.26%.
